Tests used:
Assay in all cases: DAPPL (digital affinity profiling via proximity ligation, sequencing); 10 mM Tris-HCl pH 7.5, 50 mM NaCl, 1 mM DTT, 4% glycerol, room temperature, 30 min; GST-TFs on glutathione beads, 16-mer random dsDNA library, 0.1% formaldehyde crosslink after washing; high values mean tight binding
[1] = molecular target: T1, FEV (Homo sapiens, UniProt Q99581 1-238); settings: protein: recombinant; tags: N-terminal GST; dsDNA, one strand shown
T1 sequence: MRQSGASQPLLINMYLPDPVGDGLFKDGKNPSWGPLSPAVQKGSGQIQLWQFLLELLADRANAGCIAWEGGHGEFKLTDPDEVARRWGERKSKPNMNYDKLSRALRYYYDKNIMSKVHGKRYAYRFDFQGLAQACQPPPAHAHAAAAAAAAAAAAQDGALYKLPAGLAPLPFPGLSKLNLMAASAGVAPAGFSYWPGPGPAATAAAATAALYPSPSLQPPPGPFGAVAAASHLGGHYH
Summary of the method: (§1)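 Each value of binding signal is a hexamer's read frequency for a factor divided by the same hexamer's frequency in the tag-only sample. Barcoded, bead-captured GST fusions of human transcription factors made in yeast were pooled with that sample and incubated with 200 nmole of a random double-stranded 16-mer DNA library in Tris/NaCl/DTT/glycerol buffer at room temperature for 30 min. Washing, 0.1% formaldehyde crosslinking, proximity ligation, PCR and Illumina NextSeq500 sequencing followed.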

[2] = molecular target: ETV5 (Homo sapiens, UniProt P41161 1-510); settings: protein: recombinant; tags: N-terminal GST; dsDNA, one strand shown
Summary of the method: as §1

[3] = molecular target: HSF1 (Homo sapiens, UniProt Q00613 1-529); settings: protein: recombinant; tags: N-terminal GST; chain copies: 3; dsDNA, one strand shown
Summary of the method: as §1

[4] = molecular target: T2, SPIC (Homo sapiens, UniProt Q8N5J4 1-248); settings: protein: recombinant; tags: N-terminal GST; dsDNA, one strand shown
T2 sequence: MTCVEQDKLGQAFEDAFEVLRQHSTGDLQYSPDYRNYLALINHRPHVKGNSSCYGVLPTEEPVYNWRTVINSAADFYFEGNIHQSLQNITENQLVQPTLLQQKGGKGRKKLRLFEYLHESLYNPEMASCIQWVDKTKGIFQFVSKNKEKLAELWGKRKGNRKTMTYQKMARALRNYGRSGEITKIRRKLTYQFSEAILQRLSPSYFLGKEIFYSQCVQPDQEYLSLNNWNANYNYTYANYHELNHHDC
Summary of the method: as §1

[5] = molecular target: ELF4 (Homo sapiens, UniProt Q99607 1-663); settings: protein: recombinant; tags: N-terminal GST; dsDNA, one strand shown
Summary of the method: as §1

[6] = molecular target: T3, ELK4 (Homo sapiens, UniProt P28324-2 1-405); settings: protein: recombinant; tags: N-terminal GST; dsDNA, one strand shown
T3 sequence: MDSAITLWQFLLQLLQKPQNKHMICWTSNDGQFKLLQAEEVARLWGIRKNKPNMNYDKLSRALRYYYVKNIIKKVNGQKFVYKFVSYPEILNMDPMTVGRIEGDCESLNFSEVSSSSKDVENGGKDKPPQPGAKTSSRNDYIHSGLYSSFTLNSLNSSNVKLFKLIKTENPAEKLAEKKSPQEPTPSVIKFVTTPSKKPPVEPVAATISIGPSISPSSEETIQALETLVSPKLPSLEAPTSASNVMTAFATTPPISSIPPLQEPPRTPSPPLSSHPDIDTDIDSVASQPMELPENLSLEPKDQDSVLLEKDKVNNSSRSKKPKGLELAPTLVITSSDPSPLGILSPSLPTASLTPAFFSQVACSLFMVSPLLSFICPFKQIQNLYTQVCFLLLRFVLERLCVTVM
Summary of the method: as §1

[7] = molecular target: T4, ETV2 (Homo sapiens, UniProt O00321 1-342); settings: protein: recombinant; tags: N-terminal GST; dsDNA, one strand shown
T4 sequence: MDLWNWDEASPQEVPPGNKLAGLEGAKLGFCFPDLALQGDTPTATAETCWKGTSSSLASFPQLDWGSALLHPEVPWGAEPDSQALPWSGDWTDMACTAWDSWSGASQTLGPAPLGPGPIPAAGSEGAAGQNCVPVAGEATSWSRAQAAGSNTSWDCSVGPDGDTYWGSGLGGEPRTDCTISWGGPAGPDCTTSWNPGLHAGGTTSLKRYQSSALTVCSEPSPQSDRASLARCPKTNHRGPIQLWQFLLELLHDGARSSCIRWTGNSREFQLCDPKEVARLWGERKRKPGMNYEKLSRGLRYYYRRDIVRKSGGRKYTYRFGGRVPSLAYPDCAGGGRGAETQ
Summary of the method: as §1

[8] = molecular target: T5, ELF3 (Homo sapiens, UniProt P78545 1-371); settings: protein: recombinant; tags: N-terminal GST; dsDNA, one strand shown
T5 sequence: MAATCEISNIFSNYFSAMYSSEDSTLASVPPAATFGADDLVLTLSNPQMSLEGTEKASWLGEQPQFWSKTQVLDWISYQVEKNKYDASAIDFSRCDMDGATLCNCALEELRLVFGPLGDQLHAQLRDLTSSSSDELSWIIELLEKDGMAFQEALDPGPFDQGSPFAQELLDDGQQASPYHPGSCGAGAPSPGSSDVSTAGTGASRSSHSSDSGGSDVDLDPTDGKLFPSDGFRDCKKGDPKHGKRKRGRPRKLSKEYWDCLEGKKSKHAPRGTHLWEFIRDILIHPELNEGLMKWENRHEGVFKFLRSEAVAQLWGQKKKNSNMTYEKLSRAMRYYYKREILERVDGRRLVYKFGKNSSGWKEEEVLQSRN
Summary of the method: as §1

[9] = molecular target: CRX (Homo sapiens, UniProt O43186 1-299); settings: protein: recombinant; tags: N-terminal GST; dsDNA, one strand shown
Summary of the method: as §1

[10] = molecular target: ETV1 (Homo sapiens, UniProt P50549 1-477); settings: protein: recombinant; tags: N-terminal GST; dsDNA, one strand shown
Summary of the method: as §1

[11] = molecular target: T6, ERF (Homo sapiens, UniProt P50548 1-548); settings: protein: recombinant; tags: N-terminal GST; dsDNA, one strand shown
T6 sequence: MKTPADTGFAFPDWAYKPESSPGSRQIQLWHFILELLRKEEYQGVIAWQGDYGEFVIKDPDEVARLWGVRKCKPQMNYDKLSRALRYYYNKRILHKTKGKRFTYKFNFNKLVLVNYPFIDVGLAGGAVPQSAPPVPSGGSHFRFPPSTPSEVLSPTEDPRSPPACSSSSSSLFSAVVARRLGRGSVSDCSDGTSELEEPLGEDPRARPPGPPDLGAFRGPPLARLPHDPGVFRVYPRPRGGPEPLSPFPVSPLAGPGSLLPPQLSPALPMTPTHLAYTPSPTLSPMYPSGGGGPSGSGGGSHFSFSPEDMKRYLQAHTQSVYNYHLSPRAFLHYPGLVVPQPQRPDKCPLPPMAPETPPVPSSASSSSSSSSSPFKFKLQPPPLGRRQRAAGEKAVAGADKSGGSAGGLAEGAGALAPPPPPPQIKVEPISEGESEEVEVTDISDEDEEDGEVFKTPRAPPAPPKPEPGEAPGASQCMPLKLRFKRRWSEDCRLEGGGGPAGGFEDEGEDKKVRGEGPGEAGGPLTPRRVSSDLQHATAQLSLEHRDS
Summary of the method: as §1

[12] = molecular target: T7, ETV3L (Homo sapiens, UniProt Q6ZN32 1-361); settings: protein: recombinant; tags: N-terminal GST; dsDNA, one strand shown
T7 sequence: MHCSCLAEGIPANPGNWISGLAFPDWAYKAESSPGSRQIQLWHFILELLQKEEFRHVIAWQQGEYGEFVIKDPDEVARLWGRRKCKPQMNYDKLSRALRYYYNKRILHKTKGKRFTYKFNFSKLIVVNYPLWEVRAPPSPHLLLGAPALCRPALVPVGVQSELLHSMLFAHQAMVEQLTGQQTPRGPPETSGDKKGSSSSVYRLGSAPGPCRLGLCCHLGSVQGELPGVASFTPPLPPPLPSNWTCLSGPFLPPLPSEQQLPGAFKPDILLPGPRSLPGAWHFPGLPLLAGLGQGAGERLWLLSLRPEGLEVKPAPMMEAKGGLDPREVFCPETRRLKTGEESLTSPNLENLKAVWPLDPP
Summary of the method: as §1

[13] = molecular target: T8, ETS2 (Homo sapiens, UniProt P15036 1-469); settings: protein: recombinant; tags: N-terminal GST; dsDNA, one strand shown
T8 sequence: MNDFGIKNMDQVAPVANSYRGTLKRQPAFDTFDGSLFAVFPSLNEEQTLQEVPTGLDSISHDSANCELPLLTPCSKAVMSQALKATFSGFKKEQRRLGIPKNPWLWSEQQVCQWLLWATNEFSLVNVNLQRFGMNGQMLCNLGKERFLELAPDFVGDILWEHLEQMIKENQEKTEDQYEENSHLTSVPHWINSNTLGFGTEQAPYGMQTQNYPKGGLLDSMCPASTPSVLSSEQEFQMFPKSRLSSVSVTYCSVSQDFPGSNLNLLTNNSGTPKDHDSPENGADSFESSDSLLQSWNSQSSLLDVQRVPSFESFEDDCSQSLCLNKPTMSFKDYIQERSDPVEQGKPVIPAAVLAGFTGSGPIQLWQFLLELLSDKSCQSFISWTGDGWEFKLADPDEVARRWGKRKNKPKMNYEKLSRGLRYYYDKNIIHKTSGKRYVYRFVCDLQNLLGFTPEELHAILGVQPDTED
Summary of the method: as §1

[14] = molecular target: T9, SPDEF (Homo sapiens, UniProt O95238 1-335); settings: protein: recombinant; tags: N-terminal GST; dsDNA, one strand shown
T9 sequence: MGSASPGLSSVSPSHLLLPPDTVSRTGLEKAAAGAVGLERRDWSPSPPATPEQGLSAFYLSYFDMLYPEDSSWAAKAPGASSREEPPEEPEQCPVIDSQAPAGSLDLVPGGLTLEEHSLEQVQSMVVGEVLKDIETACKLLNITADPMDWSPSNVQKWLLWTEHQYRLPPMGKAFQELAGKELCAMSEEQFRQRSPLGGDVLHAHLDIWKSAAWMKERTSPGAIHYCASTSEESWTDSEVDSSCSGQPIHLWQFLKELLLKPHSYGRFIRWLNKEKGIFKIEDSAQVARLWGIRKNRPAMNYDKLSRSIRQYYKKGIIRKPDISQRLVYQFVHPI
Summary of the method: as §1

[15] = molecular target: T10, ETV7 (Homo sapiens, UniProt Q9Y603 1-341); settings: protein: recombinant; tags: N-terminal GST; dsDNA, one strand shown
T10 sequence: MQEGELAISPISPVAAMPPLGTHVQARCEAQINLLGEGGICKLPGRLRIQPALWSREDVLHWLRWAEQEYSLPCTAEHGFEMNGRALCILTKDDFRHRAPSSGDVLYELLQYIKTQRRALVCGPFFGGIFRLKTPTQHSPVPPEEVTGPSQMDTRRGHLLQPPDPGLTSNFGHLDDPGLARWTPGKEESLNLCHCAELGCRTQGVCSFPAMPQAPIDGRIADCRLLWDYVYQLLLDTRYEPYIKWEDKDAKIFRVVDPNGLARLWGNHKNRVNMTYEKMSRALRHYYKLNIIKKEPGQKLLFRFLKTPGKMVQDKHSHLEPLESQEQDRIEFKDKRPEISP
Summary of the method: as §1

[16] = molecular target: T11, ELF5 (Homo sapiens, UniProt Q9UKW6-2 1-255); settings: protein: recombinant; tags: N-terminal GST; dsDNA, one strand shown
T11 sequence: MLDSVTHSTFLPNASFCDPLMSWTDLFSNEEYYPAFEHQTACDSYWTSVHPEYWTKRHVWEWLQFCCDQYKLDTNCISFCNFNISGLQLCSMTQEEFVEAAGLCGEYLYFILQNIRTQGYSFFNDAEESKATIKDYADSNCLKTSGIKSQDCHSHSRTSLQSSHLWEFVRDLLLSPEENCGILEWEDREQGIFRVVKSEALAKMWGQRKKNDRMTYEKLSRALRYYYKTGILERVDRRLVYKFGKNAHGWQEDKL
Summary of the method: as §1

[17] = molecular target: T12, ETV3 (Homo sapiens, UniProt P41162-2 1-143); settings: protein: recombinant; tags: N-terminal GST; dsDNA, one strand shown
T12 sequence: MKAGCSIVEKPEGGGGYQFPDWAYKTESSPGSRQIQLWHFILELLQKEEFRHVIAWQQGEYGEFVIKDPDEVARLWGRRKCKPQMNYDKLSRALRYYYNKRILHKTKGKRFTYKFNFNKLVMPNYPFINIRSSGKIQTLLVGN
Summary of the method: as §1

[18] = molecular target: ETV6 (Homo sapiens, UniProt P41212 1-452); settings: protein: recombinant; tags: N-terminal GST; dsDNA, one strand shown
Summary of the method: as §1

ETV6, sequence (P41212 whole entry): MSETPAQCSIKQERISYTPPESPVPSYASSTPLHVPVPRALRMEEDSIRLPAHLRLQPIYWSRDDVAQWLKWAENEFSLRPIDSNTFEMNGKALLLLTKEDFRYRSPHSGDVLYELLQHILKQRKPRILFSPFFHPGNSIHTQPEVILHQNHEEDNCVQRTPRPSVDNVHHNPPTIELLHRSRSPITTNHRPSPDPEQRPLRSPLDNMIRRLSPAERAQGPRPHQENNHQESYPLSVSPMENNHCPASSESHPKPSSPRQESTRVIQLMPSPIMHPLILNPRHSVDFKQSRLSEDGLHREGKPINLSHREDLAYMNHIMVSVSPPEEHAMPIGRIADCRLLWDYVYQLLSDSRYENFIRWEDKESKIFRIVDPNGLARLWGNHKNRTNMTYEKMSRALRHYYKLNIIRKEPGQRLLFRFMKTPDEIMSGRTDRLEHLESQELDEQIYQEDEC
HSF1, sequence (Q00613 whole entry): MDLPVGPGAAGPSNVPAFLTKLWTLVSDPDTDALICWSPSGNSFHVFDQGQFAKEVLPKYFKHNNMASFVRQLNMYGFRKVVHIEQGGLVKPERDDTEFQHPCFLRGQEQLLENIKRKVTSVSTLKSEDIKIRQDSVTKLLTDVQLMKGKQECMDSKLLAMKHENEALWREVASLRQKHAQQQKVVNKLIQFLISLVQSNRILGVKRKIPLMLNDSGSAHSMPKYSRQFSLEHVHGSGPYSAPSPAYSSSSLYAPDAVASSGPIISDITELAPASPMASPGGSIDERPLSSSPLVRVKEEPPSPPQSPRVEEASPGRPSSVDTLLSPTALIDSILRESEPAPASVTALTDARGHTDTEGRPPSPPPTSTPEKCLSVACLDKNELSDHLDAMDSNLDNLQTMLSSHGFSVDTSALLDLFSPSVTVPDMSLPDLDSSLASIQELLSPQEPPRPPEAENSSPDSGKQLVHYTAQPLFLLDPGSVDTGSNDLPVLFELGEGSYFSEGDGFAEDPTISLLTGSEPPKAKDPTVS
ETV5, sequence (P41161 whole entry): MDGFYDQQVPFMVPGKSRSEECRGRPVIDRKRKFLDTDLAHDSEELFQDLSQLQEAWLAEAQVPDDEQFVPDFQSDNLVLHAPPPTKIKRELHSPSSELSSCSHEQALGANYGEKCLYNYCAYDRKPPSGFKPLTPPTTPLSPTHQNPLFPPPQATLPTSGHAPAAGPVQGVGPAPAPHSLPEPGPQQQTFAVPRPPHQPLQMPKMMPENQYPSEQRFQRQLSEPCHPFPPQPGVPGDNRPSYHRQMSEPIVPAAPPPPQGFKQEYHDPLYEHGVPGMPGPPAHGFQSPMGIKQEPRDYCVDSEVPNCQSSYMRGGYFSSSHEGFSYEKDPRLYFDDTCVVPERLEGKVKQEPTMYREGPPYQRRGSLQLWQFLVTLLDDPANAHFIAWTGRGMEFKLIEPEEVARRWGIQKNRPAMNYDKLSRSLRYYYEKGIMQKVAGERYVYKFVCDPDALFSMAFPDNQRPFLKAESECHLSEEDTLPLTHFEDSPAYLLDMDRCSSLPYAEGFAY
CRX, sequence (O43186 whole entry): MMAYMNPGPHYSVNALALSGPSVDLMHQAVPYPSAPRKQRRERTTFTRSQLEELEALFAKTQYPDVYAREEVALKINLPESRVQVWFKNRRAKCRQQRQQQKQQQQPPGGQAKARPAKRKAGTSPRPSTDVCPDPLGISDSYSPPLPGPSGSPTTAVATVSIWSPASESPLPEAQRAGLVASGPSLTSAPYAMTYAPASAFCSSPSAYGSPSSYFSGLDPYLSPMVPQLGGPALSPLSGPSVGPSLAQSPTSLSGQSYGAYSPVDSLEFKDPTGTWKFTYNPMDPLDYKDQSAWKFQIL
ETV1, sequence (P50549 whole entry): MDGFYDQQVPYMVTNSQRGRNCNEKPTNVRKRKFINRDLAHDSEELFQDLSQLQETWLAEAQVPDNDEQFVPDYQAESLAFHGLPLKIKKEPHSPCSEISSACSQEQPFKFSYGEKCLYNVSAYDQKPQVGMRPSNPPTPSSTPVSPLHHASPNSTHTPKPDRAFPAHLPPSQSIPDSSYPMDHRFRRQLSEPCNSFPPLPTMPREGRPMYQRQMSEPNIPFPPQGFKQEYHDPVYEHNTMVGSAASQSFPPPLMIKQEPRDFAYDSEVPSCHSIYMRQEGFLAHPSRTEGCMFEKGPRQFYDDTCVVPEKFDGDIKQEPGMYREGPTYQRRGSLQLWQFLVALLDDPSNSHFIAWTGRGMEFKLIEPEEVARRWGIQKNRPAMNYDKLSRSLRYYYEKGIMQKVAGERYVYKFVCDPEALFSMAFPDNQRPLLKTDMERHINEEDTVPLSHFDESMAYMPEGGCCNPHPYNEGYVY
ELF4, sequence (Q99607 whole entry): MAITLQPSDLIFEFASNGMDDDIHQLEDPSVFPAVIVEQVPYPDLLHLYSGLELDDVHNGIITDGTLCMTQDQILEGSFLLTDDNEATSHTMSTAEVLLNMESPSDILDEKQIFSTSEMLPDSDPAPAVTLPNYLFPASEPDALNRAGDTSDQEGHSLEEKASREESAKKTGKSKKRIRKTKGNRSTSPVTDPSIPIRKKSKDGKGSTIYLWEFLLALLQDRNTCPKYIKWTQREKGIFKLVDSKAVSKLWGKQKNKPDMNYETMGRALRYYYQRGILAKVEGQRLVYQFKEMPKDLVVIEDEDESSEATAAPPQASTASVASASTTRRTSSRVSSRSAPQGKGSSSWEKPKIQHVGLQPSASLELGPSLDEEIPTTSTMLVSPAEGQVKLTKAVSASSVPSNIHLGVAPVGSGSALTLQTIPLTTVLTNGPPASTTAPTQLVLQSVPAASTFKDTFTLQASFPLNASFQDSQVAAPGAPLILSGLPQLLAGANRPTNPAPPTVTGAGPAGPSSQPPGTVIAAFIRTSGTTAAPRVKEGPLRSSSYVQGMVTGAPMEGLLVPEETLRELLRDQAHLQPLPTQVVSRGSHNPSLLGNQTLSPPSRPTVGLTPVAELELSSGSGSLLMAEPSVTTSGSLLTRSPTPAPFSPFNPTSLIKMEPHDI

Sequence	binding signal [1]	binding signal [2]	binding signal [3]	binding signal [4]	binding signal [5]	binding signal [6]	binding signal [7]	binding signal [8]	binding signal [9]	binding signal [10]	binding signal [11]	binding signal [12]	binding signal [13]	binding signal [14]	binding signal [15]	binding signal [16]	binding signal [17]	binding signal [18]
TCTTTC	1.39 fold enrichment (6-mer frequency, TF over GST control)	1.36 fold enrichment (6-mer frequency, TF over GST control)	1.82 fold enrichment (6-mer frequency, TF over GST control)	1.31 fold enrichment (6-mer frequency, TF over GST control)	1.32 fold enrichment (6-mer frequency, TF over GST control)	1.46 fold enrichment (6-mer frequency, TF over GST control)	1.42 fold enrichment (6-mer frequency, TF over GST control)	1.19 fold enrichment (6-mer frequency, TF over GST control)	1.41 fold enrichment (6-mer frequency, TF over GST control)	1.47 fold enrichment (6-mer frequency, TF over GST control)	1.33 fold enrichment (6-mer frequency, TF over GST control)	1.39 fold enrichment (6-mer frequency, TF over GST control)	1.43 fold enrichment (6-mer frequency, TF over GST control)	1.44 fold enrichment (6-mer frequency, TF over GST control)	1.27 fold enrichment (6-mer frequency, TF over GST control)	1.48 fold enrichment (6-mer frequency, TF over GST control)	1.44 fold enrichment (6-mer frequency, TF over GST control)	1.38 fold enrichment (6-mer frequency, TF over GST control)
ATCTAG	1.04 fold enrichment (6-mer frequency, TF over GST control)	1 fold enrichment (6-mer frequency, TF over GST control)	2.66 fold enrichment (6-mer frequency, TF over GST control)	1.19 fold enrichment (6-mer frequency, TF over GST control)	1.09 fold enrichment (6-mer frequency, TF over GST control)	1.27 fold enrichment (6-mer frequency, TF over GST control)	1.06 fold enrichment (6-mer frequency, TF over GST control)	1.24 fold enrichment (6-mer frequency, TF over GST control)	1.7 fold enrichment (6-mer frequency, TF over GST control)	1.03 fold enrichment (6-mer frequency, TF over GST control)	1.18 fold enrichment (6-mer frequency, TF over GST control)	1.08 fold enrichment (6-mer frequency, TF over GST control)	1.11 fold enrichment (6-mer frequency, TF over GST control)	1.03 fold enrichment (6-mer frequency, TF over GST control)	1.19 fold enrichment (6-mer frequency, TF over GST control)	1.1 fold enrichment (6-mer frequency, TF over GST control)	1.07 fold enrichment (6-mer frequency, TF over GST control)	1.05 fold enrichment (6-mer frequency, TF over GST control)
